# Hits are enriched below; roughly 2.3% of the tested compounds scored in any of these assays.
# aSyn yeast inh – qHTS of alpha-syn Inhibitors; Yeast expressing alpha-synuclein, growth rescue, BacTiter-Glo, 24 h; Potency, µM (doses to about 46.1 µM), actives largely listed as activators; 370,000 tested, 0.14% active; AID 652106, 2013; further: nearly all actives have a fitted effect of over 65% in size
#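 Rescue of yeast growth: cells expressing toxic alpha-synuclein, induced in galactose at OD600 0.02, incubated with compound 24 h at 30 C. ATP luminescence quantified growth; inhibitors of toxicity appear as activators.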
# MmCpn inh – Inhibitors of TCP-1 ring complex (TRiC) of Methanococcus maripaludis (MmCpn): qHTS | Chaperonin Mm-Cpn (Methanococcus maripaludis) | purified Mm-Cpn ATPase, ADP Transcreener TR-FRET | Potency, µM (highest dose often 76.9 µM), most hits filed as inhibitors | 330,000 tested, 0.031% active; further: nearly all actives have a fitted effect of over 80% in size
#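 ATP (10 uM final) was added to archaeal chaperonin (25 nM final) after 10 min exposure to test compound at 37°C; after 30 min further incubation, ADP was detected by competitive TR-FRET.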
# FUS suppressor – qHTS for Suppressors of FUS Proteinopathy: Primary screen using FUS-linked yeast assay. Potency, µM (titrated, usually from 76.6 µM), most hits filed as activators. 390,000 tested, 0.24% active. S. cerevisiae FUS-expressing, growth rescue, OD600, 24 h. AID 1347120, 2019; further: nearly all actives have a fitted effect of over 55% in size
#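 Toxicity suppression screen in FUS-yeast. Cells induced with 2% galactose, starting OD 0.005, treated 24hr at 30C with compounds at multiple final concentrations; growth by OD600.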
# Abeta yeast res – qHTS for compounds that reverse cellular toxicity of Amyloid beta (A-beta) peptide in yeast: Primary Screen; yeast expressing A-beta42, growth rescue, OD600, 48 h; response scale: 0% DMSO, 100% iron-clioquinol control; Potency, µM (highest dose often 46.1 µM), usual class: activators; 410,000 tested, 0.063% active; AID 1347071, 2019; further: nearly all actives have a fitted effect of over 55% in size
#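 Yeast A-beta toxicity model in growth medium with pinned compounds, 48 h at 30 C; growth read as absorbance at 600 nm. Normalized to FeCl3/clioquinol equimolar mix (positive) and DMSO (negative).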
# TDP-43 yeast inh – qHTS of TDP-43 Inhibitors; Potency, µM (doses to about 46.1 µM), hits mostly activators; 410,000 tested, 1.8% active; TDP-43 expressing yeast growth rescue, BacTiter-Glo, 24 h; further: nearly all actives have a fitted effect of over 50% in size
#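 Cell-based yeast growth screen: TDP-43 expression induced in galactose, inoculum OD600=0.02 after raffinose pregrowth to mid-log. Read-out BacTiter-Glo luminescence at 24 hr, 30 deg C; inhibition of toxicity seen as signal increase.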
# CCT chaperon mod – High-Throughput Screening for Modulators of Cytosolic Chaperonin Activity; purified chaperonin ATPase assay, HTRF ADP detection, 30 min; activity change, % (no concentration beside the values), hits read low; 360,000 tested, 0.3% active; AID 651819, 2012; in the data active means activity change below about -30%
#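 We incubate TRiC, 40 or 20 nM final, with library compounds at 76 uM and 10 uM ATP for 30 min at 37 °C. ADP formed is detected with Transcreener HTRF reagents after 30 min at room temperature.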
# Numbers stand for hits; – = inactive; ? = inconclusive; · = no result given; ! = not confirmed by another sample; [ ] = another dose, or the depositor's remark. Unless noted, the call rests on the fitted dose curve; in most records, active means well fitted curve in the direction sought with a large enough effect; inconclusive means small, poorly fitted or top-dose-only effect, or another doubt; inactive means no such curve, though single readings can be large; an effect the other way counts as inactive or inconclusive.
SMILES,aSyn yeast inh,MmCpn inh,FUS suppressor,Abeta yeast res,TDP-43 yeast inh,CCT chaperon mod
CCCN1CCN(CCCNC(=O)c2ccc3c(c2)sc2nc(-c4ccc(OC)cc4)cn23)CC1,·,·,–,–,–,·
O=C1c2ccccc2C(=O)N1c1nc(-c2ccc(F)cc2)cs1,–,·,·,·,·,·
CC(=O)Nc1ccc(S(=O)(=O)N2CCN(CC3CC4C=CC3C4)CC2)cc1 (configuration not stated),–,–,–,–,–,-42.7
COc1ccc(Cl)cc1S(=O)(=O)NCc1ccc2c(c1)CCN2C(=O)c1cccc(C)c1,·,·,?,–,–,·
Cc1ccc(Cn2c(C(CO)Nc3nc(-c4ccc(Cl)c([N+](=O)[O-])c4)cs3)nc3ccccc32)cc1 (configuration not stated),?,·,?,–,25µM,–
CC1Cc2cc(S(=O)(=O)N3CCCCC3C)ccc2N1C(=O)C1CCC1 (configuration not stated),–,–,–,·,?,–
CC(=O)O[C@@H]1CCC[C@@]2(C(=O)Nc3ccccc32)[C@H]1NC(=O)C(C)C,·,·,–,·,·,·
Cc1ccc(C2=NN(Cc3nnc(-c4ccccc4)o3)C(=O)SC2)cc1,–,–,·,–,18µM,–
O=CN1CCN(C(=O)C2CCN(c3ncnc4c3sc3cccc(F)c34)CC2)CC1,·,·,–,·,·,·
CC1CCN(C(=O)c2ccc(NC3=C(Cl)C(=O)N(Cc4ccccc4)C3=O)cc2)CC1,?,–,–,–,–,–
CCOCCCNC(=O)C1CCN(c2nc3ccc(C)cc3[nH]2)CC1,·,·,–,–,–,·
CCCCn1nc(NC(=O)CC)c2cc3cc(OC)ccc3nc21,–,–,–,–,11.2µM,–
COc1cc(SC)ccc1C(=O)NCCOc1c(C)cc(C)cc1C,–,–,–,–,?,–
CCOC(=O)Nc1cccc(OCC(=O)Nc2ccc(OC)cc2OC)c1,–,–,–,–,?,–
COc1nc(OC)nc(N2CCC(C(=O)NCc3cccc(OC)c3OC)CC2)n1,·,·,–,·,·,·
O=C1CCC[C@H]2C[C@H](NCc3cccc(Cl)c3)CC[C@]23CCCN13,·,·,–,·,·,·
CC(C)N(C(=O)[C@H]1C[C@H](CC(=O)NCC23CC4CC(CC(C4)C2)C3)C(=O)N2CCc3c([nH]c4cc(-c5ccco5)ccc34)[C@]12C)C(C)C,–,–,–,–,–,–
CCOC(=O)C1CCN(C(=O)COC(=O)COc2ccc(Cl)cc2)CC1,–,–,–,–,–,-30
O=C(C[n+]1ccc(/C=C/c2ccccc2)cc1)c1ccc2c(c1)OCCO2,–,–,–,–,–[1.82 µM],-66
CCC1CCCCN1S(=O)(=O)c1ccc2c(c1)CCN2C(=O)C1CCC1 (configuration not stated),–,–,–,–,35.5µM,–
CCCCn1nc(C(=O)NCC2COc3ccccc3O2)c2ccccc2c1=O (configuration not stated),–,–,?,–,?,–
COc1ccc(N2C(=O)CC(Sc3n[nH]c(-c4ccccc4)n3)C2=O)cc1 (configuration not stated),–,–,–,–,2µM,–
CS(=O)(=O)c1ccc(C(=O)OCC(=O)NCC2CCCO2)cc1[N+](=O)[O-] (configuration not stated),–,·,·,·,·,·
O=C(Oc1cc2oc(=O)cc(-c3ccccc3)c2cc1Cl)C1CCCCC1,–,–,–,–[9.22 µM],3.5µM,–
O=C1/C(=C/c2ccc([N+](=O)[O-])cc2)CCc2ccccc21,·,–,·,·,·,·
CCOC(=O)/C=C/C(=O)OCC(=O)Nc1ccc(OC)c(Cl)c1,–,–,–,–,35µM,–
O=C(CCl)Nc1cn(-c2ccccc2)nc1-c1ccc(F)cc1,–,–,–,–,8.9µM,–
Clc1ccccc1/C=N/NC1=Nc2cccc3cccc1c23,–,–,·,–,–,–
O=C(Nc1ccc(N2C(=O)[C@@H]3[C@H](C2=O)[C@@H]2C=C[C@H]3C2)c(Cl)c1)c1ccccn1,·,·,–,·,·,·
CCC(C)Sc1cc(-c2nc3ccc(C)cn3c2NCc2ccccc2)ccc1OC (configuration not stated),–,·,31.6µM!,–,–,–
